In PubChem BioAssay (NCI):
This is part of a sample that, as a whole, favours compounds with a hit. Of some 83,000 tested, about 20% had one in any assay.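 Step 1: grow cells in 96-well plates. Step 2: add test compound at a single concentration. Step 3: incubate 48 h. Step 4: record percent growth.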 Activity calls are given as the source filed them. How the source made its calls: active means growth percent below 10; inactive means the rest.

Tests used:
Experiment in all cases: NCI-60 one-dose screen, 48 h (100 = growth as untreated, 0 = no growth, -100 = all killed)
Conditions in all cases: 10 µM unless noted
[1] = system: HCT-15 colon
[2] = system: HT29 colon
[3] = system: SNB-75 CNS
[4] = system: SNB-19 CNS
[5] = system: U251 CNS
[6] = system: PC-3 prostate
[7] = system: SK-MEL-5 melanoma
[8] = system: LOX IMVI melanoma
[9] = system: SK-MEL-28 melanoma
[10] = system: SK-MEL-2 melanoma
[11] = system: EKVX NSCLC
[12] = system: SN12C renal
[13] = system: UO-31 renal
[14] = system: TK-10 renal
[15] = system: ACHN renal
[16] = system: CAKI-1 renal
[17] = system: A498 renal
[18] = system: CCRF-CEM leukemia
[19] = system: MOLT-4 leukemia

Measured: growth

Oc1ccc(Nc2ccccc2)cc1
inactive: [1] 82.5% | [2] 99.3% | [3] 85.5% | [4] 85.8% | [5] 86% | [6] 65.7% | [7] 83% | [8] 71.4% | [9] 102% | [10] 125% | [11] 81.6% | [12] 90.3% | [13] 68.4% | [14] 117% | [15] 46.9% | [16] 65.4% | [17] 87.4% | [19] 88.6%
active: [18] 0.482%

N#Cc1cnc2cc(OC[C@@H](O)CO)c(NC(=O)CC3CSSC3)cc2c1Nc1ccc(OCc2cccc(F)c2)c(Cl)c1
inactive: [1] 22% | [13] 50.5% | [16] 62.7%
active: [2] -81.6% | [3] -88% | [4] -66% | [5] -70.2% | [6] -82.3% | [7] -97% | [8] -84.2% | [9] -71.9% | [10] -67.7% | [11] -68% | [12] -70.3% | [14] -60.5% | [15] 3.6% | [17] -62% | [18] -46.4% | [19] -50.4%

CCC1C(=O)COC1=O (centres undefined)
inactive: [1] 103% | [2] 62.7% | [3] 91% | [4] 99.3% | [5] 85% | [6] 74.3% | [7] 102% | [8] 93.2% | [9] 112% | [10] 87% | [11] 95.5% | [12] 104% | [13] 95.7% | [14] 90.5% | [15] 103% | [16] 92.4% | [17] 91.4% | [18] 85.4% | [19] 92.9%

COc1ccc(-c2nc(SCC(=O)Nc3ccc(C(C)=O)cc3)[nH]c(=O)c2C#N)cc1
inactive: [1] 103% | [2] 101% | [3] 88.3% | [4] 96.5% | [5] 89.4% | [6] 88% | [7] 100% | [8] 96.2% | [9] 101% | [10] 104% | [11] 102% | [12] 94.5% | [13] 105% | [14] 98.4% | [15] 101% | [16] 96.2% | [17] 98.1% | [18] 109% | [19] 103%

N=c1ccc2nc3c(cc(N)c4ccccc43)oc-2c1
active: [1] -69.9% | [2] -63% | [3] -100% | [4] -94.7% | [5] -87.8% | [6] -39.3% | [7] -100% | [8] -95.6% | [9] -78.8% | [10] -36.1% | [11] -33.9% | [12] -95.2% | [13] -78.7% | [14] -29.7% | [15] -94.4% | [16] -60% | [17] -21.4% | [18] -24.9% | [19] -44%

COc1ccc(C2(Cl)c3ccccc3N(c3ccccc3)c3ccccc32)cc1
active: [1] 8.52% | [2] 3.7% | [3] 3.72% | [4] 6.63% | [5] -87.5% | [6] -24.4% | [7] -87.3% | [8] -84.3% | [9] -74.7% | [10] -39.9% | [11] 0.119% | [12] -1.51% | [13] 7.46% | [14] 8.72% | [15] 4.85% | [16] 7.42% | [17] -26.5%
inactive: [18] 20.6% | [19] 12.7%

COc1cnc2c(c1)C(=O)c1c-2n(CCCNCCN2CCOCC2)c(=O)c2cc([N+](=O)[O-])ccc12
active: [1] 0.784% | [2] 1.17% | [3] -4.98% | [5] -56.5% | [7] -87.8% | [8] -66.2% | [12] 4.54% | [13] -85.8% | [14] -0.695% | [15] -69.6% | [16] -29.5% | [17] -86.7% | [18] 2.23% | [19] -1.41%
inactive: [4] 15.2% | [6] 15.7% | [9] 47.5% | [10] 19% | [11] 15.8%

Fc1ccc(Nc2nc(Nc3ccc(-c4nc5ccccc5[nH]4)cc3)nc(N3CCCC3)n2)cc1
inactive: [2] 36.1% | [3] 65.4% | [4] 103% | [5] 55.8% | [6] 33.8% | [7] 87% | [9] 47.7% | [10] 95.2% | [11] 71.9% | [12] 81.2% | [13] 68.1% | [14] 151% | [15] 73.1% | [16] 88% | [17] 75.3% | [19] 48.2%
active: [1] -8.99% | [8] 3.18% | [18] 5.35%

O=C(/C(=C(\C(=O)c1ccccc1)c1ccccc1)c1ccccc1)c1ccccc1
active: [19] -7.63%
inactive: [1] 24% | [2] 37.6% | [3] 72.8% | [4] 74% | [5] 47.3% | [6] 30% | [7] 59.5% | [8] 64.6% | [9] 89.8% | [10] 81.5% | [11] 40.5% | [12] 62.5% | [13] 63.3% | [14] 86.8% | [15] 39.5% | [16] 57.8% | [17] 79.9% | [18] 16.2%

Cn1c(=O)c2c(nc(Br)n2CC(=O)Nc2ccc(F)cc2)n(C)c1=O
inactive: [1] 115% | [2] 97.8% | [3] 83.4% | [4] 97.5% | [5] 100% | [6] 75.5% | [7] 104% | [8] 96.7% | [9] 118% | [10] 99.1% | [11] 102% | [12] 109% | [13] 80.9% | [14] 115% | [15] 104% | [16] 95.9% | [17] 117% | [18] 90.1% | [19] 91.9%

NC(=O)NCC1CCCCC1
inactive: [1] 94.5% | [2] 102% | [3] 90.7% | [4] 115% | [5] 104% | [6] 104% | [7] 109% | [8] 94.1% | [9] 110% | [10] 105% | [11] 96.6% | [12] 106% | [13] 92.9% | [14] 95.5% | [15] 106% | [16] 89.3% | [17] 104% | [18] 99.3% | [19] 91.9%

COc1cnc2c(c1)C(=O)c1c-2n(CCCNC(C)C)c(=O)c2cc([N+](=O)[O-])ccc12
active: [1] -56.2% | [2] -33.7% | [3] -79.2% | [4] -44.7% | [5] -80.6% | [6] -54.3% | [7] -98.9% | [8] -86.9% | [9] -62.6% | [10] -58.6% | [11] -50% | [12] -54.6% | [13] -75.6% | [14] -63.6% | [15] -84.5% | [16] -71.8% | [17] -84.7% | [18] 2.43% | [19] -15.6%

Nc1nc(Br)nc2c1ncn2C1CC(O)C(CO)O1 (centres undefined)
inactive: [1] 59.1% | [2] 66.3% | [3] 77.4% | [4] 48.6% | [5] 68.7% | [6] 70.1% | [7] 51.2% | [8] 82.4% | [9] 95.8% | [10] 102% | [11] 71% | [12] 52.1% | [13] 34.1% | [14] 71.2% | [15] 29.8% | [16] 50.9% | [17] 89.4% | [18] 27.4% | [19] 27.7%

Cc1ccncc1C(=O)O
inactive: [1] 104% | [2] 101% | [3] 86.6% | [4] 92.9% | [5] 97.2% | [6] 90.1% | [7] 106% | [8] 94% | [9] 95.4% | [10] 121% | [11] 97.5% | [12] 94.6% | [13] 88.7% | [14] 123% | [15] 97.2% | [16] 95.9% | [17] 89% | [18] 140% | [19] 122%

COc1cc(-c2cc3ncccc3c3nc(N)c4cccnc4c23)cc(OC)c1OC
inactive: [1] 21.5% | [4] 44.5% | [5] 18.9% | [6] 22% | [7] 15.8% | [8] 24.1% | [9] 62.7% | [10] 30.7% | [11] 27.1% | [12] 26.7% | [13] 51.1% | [14] 16.3% | [15] 22.6% | [16] 31.1% | [18] 32.5% | [19] 20.7%
active: [2] 4.14% | [3] 6.07% | [17] -17.6%

CCN(CC)CCCCCNc1cc(OC(=O)c2ccccc2)cc2cccnc12
inactive: [1] 78.5% | [2] 20.3% | [3] 70.9% | [4] 101% | [5] 98.2% | [6] 77% | [7] 138% | [8] 58.1% | [9] 121% | [10] 140% | [11] 102% | [12] 95% | [13] 92.5% | [14] 145% | [15] 96.6% | [16] 91% | [17] 81.1% | [18] 93.9% | [19] 55.4%
